# In PubChem BioAssay (NCATS):
# “And” between values parts separate entries of the source, which are not always exact repeats. Identical values can stand only once. Inconclusive results are not listed. Unmarked numbers belong to inactive results. Calls come from the whole dose curve; as a rule, active = well fitted inhibition curve with a large enough effect; inconclusive = small, poorly fitted or top-dose-only effect; inactive = flat fitted curve, though single readings scatter.
# Test: Drug repurposing screens with cells derived from glioblastoma tumor samples (AID 1345199); note: nearly all actives have a fitted effect of over 40% in size
# Conditions: GBM patient neurospheres viability, ATP luminescence, 48 h; at 45.9 µM (top of the series); tumour line D
# Procedure, shortened: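 Four patient lines of CD133+ GBM neurospheres were screened at several concentrations; hits were retested in those lines plus three slower-growing GBM lines, using 48-hour treatment and ATP-based viability.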
# % is set by controls: 0 for no effect and ±100 for the full control effect.
row,Compound,"activity, negative = cell killing"
1,Cc1ccccc1OCC(O)CNCCOc1ccc(C(N)=O)cc1 (stereo unspecified),-24%
2,C[C@]12CCC(=O)C=C1CC[C@@H]1[C@@H]2[C@@H](O)C[C@@]2(C)[C@H]1CC[C@]2(O)C(=O)COP(=O)(O)O,-20.1%
3,COc1ccc(CCNC[C@H](O)c2ccc(O)cc2)cc1OC,-0.958%
4,Cc1c(C)c2c(c(C)c1O)CC[C@@](C)(CCC[C@H](C)CCC[C@H](C)CCCC(C)C)O2,-15.8% and 5.62%
5,O=C(COc1ccc(Cl)cc1)OCCNC12CC3CC(CC(C3)C1)C2,-18.7%
6,CC(=O)N[C@@H](CC(=O)N[C@@H](CCC(=O)O)C(=O)O)C(=O)O,0.816%
7,Cc1cn([C@H]2C[C@H](O)[C@@H](CO)O2)c(=O)[nH]c1=O,6.82%
8,CCCCCCCCCCCCCCCC(=O)OCC(COC(=O)CCCCCCCCCCCCCCC)OC(=O)CCCCCCCCCCCCCCC,-3.31%
9,CC1=C(/C=C/C(C)=C/C=C/C(C)=C/C=C/C=C(C)/C=C/C=C(C)/C=C/C2=C(C)CCCC2(C)C)C(C)(C)CCC1,-14.5%

# Same assay, conditions: GBM patient neurospheres viability, ATP luminescence, 48 h; at 46 µM (top of the series); tumour line A
row,Compound,"activity, negative = cell killing"
1,O=S(=O)(O)O,-0.209%
2,C=CCSSSCC=C,-14.2%
3,N[C@H](C(=O)O)[C@@H]1CC(Cl)=NO1,-38.5%
4,CCCCC(=O)N(Cc1ccc(-c2ccccc2-c2nn[nH]n2)cc1)[C@@H](C(=O)O)C(C)C,-22.5%
5,C/C1=C2N=C(/C=C3N=C(/C(C)=C4\[N-][C@@](C)([C@@H]5N=C1[C@](C)(CCC(=O)NCC(C)OP(=O)(O)O[C@H]1[C@@H](O)[C@@H](n6cnc7cc(C)c(C)cc76)O[C@@H]1CO)[C@H]5CC(N)=O)[C@@](C)(CC(N)=O)[C@@H]4CCC(N)=O)[C@@](C)(CC(N)=O)[C@@H]\3CCC(N)=O)C(C)(C)[C@@H]/2CCC(N)=O.CC(=O)O.[Co] (stereo partly specified),-29%
6,CC1(C)O[C@@H]2C[C@H]3[C@@H]4CCC5=CC(=O)C=C[C@]5(C)[C@H]4[C@@H](O)C[C@]3(C)[C@]2(C(=O)CO)O1,-10.6%
7,C=CC1=C(C)C2=CC3=NC(=C(CC(=O)[O-])C4=NC(=C(C)C4=C([O-])[O-])C=c4[n-]c(c(C)c4CC)=CC1=N2)C(CCC(=O)[O-])C3C.[Cu+2].[Na+].[Na+].[Na+] (stereo unspecified),-28%
8,C[C@]12CCC(=O)C=C1CC[C@@H]1[C@@H]2[C@@H](O)C[C@@]2(C)[C@H]1CC[C@]2(O)C(=O)COP(=O)(O)O,-14%
9,Cc1c(C)c2c(c(C)c1O)CC[C@@](C)(CCC[C@H](C)CCC[C@H](C)CCCC(C)C)O2,-28.9%
10,Cc1cn([C@H]2C[C@H](O)[C@@H](CO)O2)c(=O)[nH]c1=O,-23.5%
11,CCCCCCCCCCCCCCCC(=O)OCC(COC(=O)CCCCCCCCCCCCCCC)OC(=O)CCCCCCCCCCCCCCC,-22.2%
12,CC1=C(/C=C/C(C)=C/C=C/C(C)=C/C=C/C=C(C)/C=C/C=C(C)/C=C/C2=C(C)CCCC2(C)C)C(C)(C)CCC1,-34.5%

# Same assay, conditions: GBM patient neurospheres viability, ATP luminescence, 48 h; at 46.1 µM (top of the series); tumour line C
row,Compound,"activity, negative = cell killing"
1,CN1CCC(CN2c3ccccc3Sc3ccccc32)C1 (stereo unspecified),0.543%
2,O=S(=O)(O)O,-1.26%
3,C=CCSSSCC=C,-8.17%
4,CCCCC(=O)O[C@]1(C(=O)CO)[C@H](C)C[C@H]2[C@@H]3CCC4=CC(=O)C=C[C@]4(C)[C@@]3(F)[C@@H](O)C[C@@]21C,-23.5%
5,O=S(=O)(O)c1ccc2c(N=Nc3ccc(S(=O)(=O)O)c4ccccc34)c(O)c(S(=O)(=O)O)cc2c1,-9.01%
6,CCCCC(=O)N(Cc1ccc(-c2ccccc2-c2nn[nH]n2)cc1)[C@@H](C(=O)O)C(C)C,9.38%
7,COc1ccc(C[C@@H](C)NC[C@H](O)c2ccc(O)c(NC=O)c2)cc1,-20.1%
8,CN(C)CCCN1c2ccccc2C(C)(C)c2ccccc21,1.86%
9,CC1=C(/C=C/C(C)=C/C=C/C(C)=C/C=C/C=C(C)/C=C/C=C(C)/C=C/C2=C(C)C(=O)CCC2(C)C)C(C)(C)CCC1=O,-24.8%
10,CC(NNC(=O)c1ccccc1)c1ccccc1 (stereo unspecified),-40.2%
11,CC1(C)O[C@@H]2C[C@H]3[C@@H]4CCC5=CC(=O)C=C[C@]5(C)[C@H]4[C@@H](O)C[C@]3(C)[C@]2(C(=O)CO)O1,-10.7%
12,Cc1ccccc1OCC(O)CNCCOc1ccc(C(N)=O)cc1 (stereo unspecified),-1.19%
13,C=CC1=C(C)C2=CC3=NC(=C(CC(=O)[O-])C4=NC(=C(C)C4=C([O-])[O-])C=c4[n-]c(c(C)c4CC)=CC1=N2)C(CCC(=O)[O-])C3C.[Cu+2].[Na+].[Na+].[Na+] (stereo unspecified),10.7%
14,COCC(=O)Nc1cc(Sc2ccccc2)ccc1N=C(NC(=O)OC)NC(=O)OC,-20.6%
15,C[C@]12CCC(=O)C=C1CC[C@@H]1[C@@H]2[C@@H](O)C[C@@]2(C)[C@H]1CC[C@]2(O)C(=O)COP(=O)(O)O,-20.1%
16,COc1ccc(CCNC[C@H](O)c2ccc(O)cc2)cc1OC,-0.44%
17,CC(=O)Oc1cc(C)c(OC(C)=O)c2ccccc12,0.711%
18,Cc1c(C)c2c(c(C)c1O)CC[C@@](C)(CCC[C@H](C)CCC[C@H](C)CCCC(C)C)O2,-17.8% and 12.9%
19,O=C(COc1ccc(Cl)cc1)OCCNC12CC3CC(CC(C3)C1)C2,-2.27%
20,CC(=O)N[C@@H](CC(=O)N[C@@H](CCC(=O)O)C(=O)O)C(=O)O,6.84%
21,Cc1cn([C@H]2C[C@H](O)[C@@H](CO)O2)c(=O)[nH]c1=O,-19.1%
22,CO[C@H]1C=CO[C@@]2(C)Oc3c(C)c(O)c4c(O)c(c5c(c4c3C2=O)=NC2(CCN(CC(C)C)CC2)N=5)NC(=O)/C(C)=C\C=C/[C@H](C)[C@H](O)[C@@H](C)[C@@H](O)[C@@H](C)[C@H](OC(C)=O)[C@@H]1C,33.4%
23,CCCCCCCCCCCCCCCC(=O)OCC(COC(=O)CCCCCCCCCCCCCCC)OC(=O)CCCCCCCCCCCCCCC,-9%
24,CCc1ccc2c(c1)N(CC(C)CN(C)C)c1ccccc1S2 (stereo unspecified),11.1%
25,CC1=C(/C=C/C(C)=C/C=C/C(C)=C/C=C/C=C(C)/C=C/C=C(C)/C=C/C2=C(C)CCCC2(C)C)C(C)(C)CCC1,5.35%
